In all, about 5,500 compounds went through this assay and about 2,000 (36%) were called active. Another 18% or so got no clear call; they are omitted. The list shows a part of the results. Unmarked numbers belong to inactive results. Cut-off read from the data, not from the text of the source: active = normalized growth mostly below about 0.91 (no sharp cut-off); inconclusive = no clear call, values can overlap the other calls; inactive = mostly above about 0.92.
Assay: chemical genetic growth profiling, strain panel (AID 1159580);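 note: tested at 20 µM; growth read once vehicle control cultures reached saturation at 30 °C; 1 = growth at the plate median or of vehicle wells; lower values mean less growth of the strain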
Conditions: S. cerevisiae deletion strains, growth OD

COc1cc(O)c2c(=O)c(-c3ccc(O)cc3)coc2c1
normalized growth (locus YBR021W, strain FUR4, hits give low values): 0.832 (active) | normalized growth (locus YBR229C, strain ROT2, hits give low values): 0.973 | normalized growth (locus YCL029C, strain bik1, hits give low values): 0.952 | normalized growth (locus YDL035C, strain GPR1, hits give low values): 0.89 | normalized growth (locus YDL074C, strain BRE1, hits give low values): 0.782 | normalized growth (locus YDL101C, strain DUN1, hits give low values): 0.942 | normalized growth (locus YDL134C, strain PPH21, hits give low values): 0.859 (active) | normalized growth (locus YDL185W, strain tfp1, hits give low values): 0.972 | normalized growth (locus YDL192W, strain arf1, hits give low values): 0.84 (active) | normalized growth (locus YDR101C, strain arx1, hits give low values): 0.873 (active) | normalized growth (locus YDR162C, strain NBP2, hits give low values): 0.853 | normalized growth (locus YDR318W, strain mcm21, hits give low values): 0.886 (active) | normalized growth (locus YDR388W, hits give low values): 0.943 | normalized growth (locus YDR502C, strain sam2, hits give low values): 0.842 (active) | normalized growth (locus YEL061C, strain CIN8, hits give low values): 0.93 | normalized growth (locus YER110C, hits give low values): 0.944 | normalized growth (locus YER155C, strain BEM2, hits give low values): 0.891 (active) | normalized growth (locus YER167W, strain BCK2, hits give low values): 0.853 (active) | normalized growth (locus YGL078C, strain dbp3, hits give low values): 0.935 | normalized growth (locus YGL086W, strain mad1, hits give low values): 0.881 (active) | normalized growth (locus YGL248W, strain PDE1, hits give low values): 0.874 (active) | normalized growth (locus YGR078C, strain PAC10, hits give low values): 0.835 (active) | normalized growth (locus YGR135W, strain pre9, hits give low values): 0.817 (active) | normalized growth (locus YGR252W, strain gcn5, hits give low values): 0.612 (active) | normalized growth (locus YHR030C, strain SLT2, hits give low values): 0.916 (active) | normalized growth (locus YHR079C, strain IRE1 (second series), hits give low values): 0.947 | normalized growth (locus YHR094C, strain hxt1, hits give low values): 0.959 | normalized growth (locus YHR129C, strain ARP1, hits give low values): 0.899 (active) | normalized growth (locus YHR200W, strain rpn10, hits give low values): 0.894 (active) | normalized growth (locus YIL066C, strain RNR3, hits give low values): 0.845 (active) | normalized growth (locus YIL073C, strain SPO22, hits give low values): 0.818 | normalized growth (locus YIL125W, strain kgd1, hits give low values): 0.964 | normalized growth (locus YIR030C, strain dcg1, hits give low values): 0.938 | normalized growth (locus YJL095W, strain BCK1, hits give low values): 0.73 (active) | normalized growth (locus YJL134W, strain LCB3, hits give low values): 0.984 | normalized growth (locus YJL168C, strain set2, hits give low values): 0.947 | normalized growth (locus YJL187C, strain SWE1 (second series), hits give low values): 0.894 | normalized growth (locus YJR043C, strain POL32, hits give low values): 0.771 (active) | normalized growth (locus YJR075W, strain HOC1, hits give low values): 0.859 (active) | normalized growth (locus YKL009W, strain mrt4, hits give low values): 0.88 | normalized growth (locus YKL068W, hits give low values): 0.969 | normalized growth (locus YKL085W, strain MDH1 (second series), hits give low values): 0.948 | normalized growth (locus YKL085W, strain MDH1, hits give low values): 0.948 | normalized growth (locus YKL190W, strain CNB1, hits give low values): 0.961 | normalized growth (locus YKR001C, strain vps1, hits give low values): 0.73 (active) | normalized growth (locus YLR039C, strain RIC1, hits give low values): 0.58 (active) | normalized growth (locus YLR058C, strain SHM2, hits give low values): 0.913 | normalized growth (locus YLR102C, strain apc9, hits give low values): 0.946 | normalized growth (locus YLR262C, strain YPT6, hits give low values): 0.552 (active) | normalized growth (locus YLR268W, strain sec22, hits give low values): 0.866 (active) | normalized growth (locus YLR330W, strain CHS5, hits give low values): 0.872 (active) | normalized growth (locus YLR342W, strain FKS1 (second series), hits give low values): 0.701 (active) | normalized growth (locus YLR371W, strain rom2, hits give low values): 0.823 (active) | normalized growth (locus YLR418C, strain cdc73, hits give low values): 0.61 (active) | normalized growth (locus YML016C, strain PPZ1, hits give low values): 0.947 | normalized growth (locus YML032C, strain rad52, hits give low values): 0.865 (active) | normalized growth (locus YML124C, strain tub3, hits give low values): 0.942 | normalized growth (locus YMR078C, strain ctf18, hits give low values): 0.954 | normalized growth (locus YMR223W, strain ubp8, hits give low values): 0.862 (active) | normalized growth (locus YMR263W, strain SAP30, hits give low values): 0.884 (active) | normalized growth (locus YMR307W, strain GAS1, hits give low values): 0.642 | normalized growth (locus YNL067W, strain RPL9B, hits give low values): 0.891 | normalized growth (locus YNL128W, strain TEP1, hits give low values): 0.96 | normalized growth (locus YNL153C, strain GIM3, hits give low values): 0.941 | normalized growth (locus YNL233W, strain BNI4, hits give low values): 0.809 (active) | normalized growth (locus YNL250W, strain rad50, hits give low values): 0.957 | normalized growth (locus YNL271C, strain bni1, hits give low values): 0.94 | normalized growth (locus YNL298W, strain CLA4, hits give low values): 0.894 (active) | normalized growth (locus YNL307C, strain MCK1, hits give low values): 0.816 (active) | normalized growth (locus YNR052C, strain pop2, hits give low values): 0.919 | normalized growth (locus YOL006C, strain TOP1, hits give low values): 0.489 (active) | normalized growth (locus YOL012C, strain htz1): 1.29 | normalized growth (locus YOL147C, strain pex11, hits give low values): 0.877 (active) | normalized growth (locus YOR061W, strain CKA2, hits give low values): 0.936 | normalized growth (locus YOR069W, strain VPS5, hits give low values): 0.94 | normalized growth (locus YOR136W, strain idh2, hits give low values): 0.946 | normalized growth (locus YOR144C, strain elg1, hits give low values): 0.918 (active) | normalized growth (locus YOR184W, strain ser1, hits give low values): 0.756 (active) | normalized growth (locus YOR316C, strain cot1, hits give low values): 0.945 | normalized growth (locus YPL055C, strain LGE1, hits give low values): 0.791 | normalized growth (locus YPL241C, strain CIN2, hits give low values): 0.97 | normalized growth (locus YPR119W, strain clb2, hits give low values): 0.962 | normalized growth (locus YPR141C, strain kar3, hits give low values): 0.967 | normalized growth (locus YPR163C, strain tif3, hits give low values): 0.93 | normalized growth (locus YPR167C, strain met16, hits give low values): 0.942 | normalized growth (strain wtn01, hits give low values): 0.841 (active)

Reference: PubChem BioAssay AID1159580 (chemical genetic matrix, 2015)
